According to ChEMBL document CHEMBL3988442, “University of Dundee, Small-Polar-MMV Screening Library” (2021):
About 13,000 (27%) of roughly 48,000 compounds showed an effect of 50% or more. This is one part of the list.

system: Wolbachia pipientis; assay: Anti-Wolbachia Cell-Based Screen; assay type: functional; design: scale not given: in the data most compounds retested in dose-response had high values; conditions: 5 µM

Going from O=C(NCc1ccco1)Nc1cccc(S(=O)(=O)C(F)F)c1 to Cn1cc(CC(CNC(=O)Nc2cccc(Cl)c2)C(N)=O)cn1 (stereo not given), the “Percent Effect” value falls from 12.8% to 3.636%.

Going from Cc1nc2cc(OCc3nc(C(=O)NC(CO)CO)co3)ccc2s1 to Cc1ccc(-c2cc(C(=O)NCCCc3csc(N)n3)[nH]n2)o1, the “Percent Effect” value rises from -12.2% to 17.13%.

Going from CCC(C(=O)NCc1ccncc1)N(c1ccc(F)cc1)S(C)(=O)=O (stereo not given) to COCCN(Cc1nccs1)C(=O)c1cc(-c2ccc(C)o2)n[nH]1, the “Percent Effect” value falls from -11.09% to -13.35%.

Compared with Cc1cc(C)c2nc(CN3CCC(CN)C3)cc(O)c2c1 (stereo not given), Cc1ccc(-c2nc(CC(=O)N3CCCC(NC(=O)C(C)C)C3)cs2)o1 (stereo not given) is higher in “Percent Effect” value: -17.01% for the first, 6.035% for the second.

Going from Cc1cc(Br)oc1C(=O)N1CCN(CC(N)=O)CC1 to CC(=O)N1CCCN(C(=O)NC(C)c2ccc(C)o2)CC1 (stereo not given), the “Percent Effect” value rises from -14.01% to -7.479%.

Compared with CS(=O)(=O)Cc1nc(C2CC2)nn1-c1ccccn1, Cc1ccc(-c2cc(C(=O)N3CCCC3c3cccnc3)[nH]n2)o1 (stereo not given) is higher in “Percent Effect” value: -14.62% for the first, -6.11% for the second.

First: CC(C)CS(=O)(=O)N1CCC2(CC1)CCn1c(-c3cnn(C)c3)cnc12
Second: N#Cc1cccc(-c2ncnn2CC2(O)CCCCC2)c1
The “Percent Effect” value of the first is higher: 2.953% for the first, 2.299% for the second.

Compared with CN(C)c1nc(N)nc(CSCCC(=O)Nc2cccc(Cl)c2)n1, CC(C)n1c(=O)c2sccc2n(CC(=O)Nc2cccc(Cl)c2)c1=O is higher in “Percent Effect” value: 5.106% for the first, 121.3% for the second.

Going from Cc1cccc(CN2C[C@@H]3COC[C@]3(CNC(=O)C3CCC3)C2)c1.O=C(O)C(F)(F)F to Cc1cccc(CN2C[C@@H]3COC[C@]3(CNC(=O)C3CC3)C2)c1.O=C(O)C(F)(F)F, the “Percent Effect” value rises from 92.72% to 102.9%.

Going from O=C(NC[C@]12COC[C@H]1CN(Cc1nccs1)C2)N1CCCC1.O=C(O)C(F)(F)F to O=C(NC[C@]12COC[C@H]1CN(Cc1nccs1)C2)c1ccccc1.O=C(O)C(F)(F)F, the “Percent Effect” value falls from 28.78% to 17.76%.

Going from Cc1cccc(CN2C[C@@H]3COC[C@]3(CNC(=O)N3CCCC3)C2)n1.O=C(O)C(F)(F)F.O=C(O)C(F)(F)F to Cc1ccccc1CN1C[C@@H]2COC[C@]2(CNC(=O)C2CCC2)C1.O=C(O)C(F)(F)F, the “Percent Effect” value rises from 5.948% to 116.7%.

First: COc1cccc(CN2C[C@@H]3COC[C@]3(CNC(=O)C3CC3)C2)c1.O=C(O)C(F)(F)F
Second: COC(=O)CC(NC(=O)c1cccc(N2CCCC2=O)c1)C(=O)OC (stereo not given)
The “Percent Effect” value of the first is higher: 100.6% for the first, -7.194% for the second.

First: Cc1ccc(-c2cc(N)c(=O)n(C(C)C(N)=O)n2)o1 (stereo not given)
Second: Cc1ccc(-c2cc(N)c(=O)n(C(C)C(=O)NC(C)C)n2)o1 (stereo not given)
The “Percent Effect” value of the first is lower: 92.46% for the first, 115.3% for the second.

First: Cc1ccc(-c2nc(CC(=O)NCC(C)N3CCOCC3)cs2)o1 (stereo not given)
Second: COCCNC(=O)C(C)n1nc(-c2ccc(C)o2)cc(N)c1=O (stereo not given)
The “Percent Effect” value of the first is lower: -1.179% for the first, 104.7% for the second.

Going from CCCNC(=O)C(C)n1cc(Br)cn1 (stereo not given) to CCCNC(=O)C(C)n1nc(-c2ccc(C)o2)cc(N)c1=O (stereo not given), the “Percent Effect” value rises from -2.063% to 87.57%.
